# The campaign covered roughly 190,000 compounds. About 1,300 (0.68%) were called active. The sample holds actives, similar compounds and a random draw of the others, so the mix is not that of the screen. A number with no mark means an inactive call. Cut-off read from the data, not from the text of the source: active = inhibition above about 50%; inactive = the rest.
# Target: Mannose-6-phosphate isomerase (Homo sapiens) (UniProt P34949)
# Experiment: MPI inhibition at elevated mannose 6-phosphate – biochemical, fluorescence intensity, high mannose 6-phosphate, primary screen (AID 1220)
# Conditions: recombinant PMI enzyme, coupled fluorescence intensity; at 20 µM; hits give high values
# Sequence of Mannose-6-phosphate isomerase (Homo sapiens) (P34949 whole entry, looked up): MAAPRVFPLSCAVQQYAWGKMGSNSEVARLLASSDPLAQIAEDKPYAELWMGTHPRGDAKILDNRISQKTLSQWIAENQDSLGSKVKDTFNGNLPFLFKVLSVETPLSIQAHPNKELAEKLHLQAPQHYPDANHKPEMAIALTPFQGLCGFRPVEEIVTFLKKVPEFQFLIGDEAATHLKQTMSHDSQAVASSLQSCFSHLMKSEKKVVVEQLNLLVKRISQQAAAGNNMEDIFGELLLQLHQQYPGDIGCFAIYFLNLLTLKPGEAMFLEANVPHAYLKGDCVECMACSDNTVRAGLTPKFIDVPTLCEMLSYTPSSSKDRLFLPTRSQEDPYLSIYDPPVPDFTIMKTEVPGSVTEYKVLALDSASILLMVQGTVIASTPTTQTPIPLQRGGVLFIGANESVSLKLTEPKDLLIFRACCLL
row,SMILES,inhibition
1,O=C(COC(=O)CCOc1ccccc1)Nc1ccc(Cl)cn1,9.2%
2,O=C1c2ccccc2C(=O)N1CCSc1ncn[nH]1,-12%
3,COc1cccc(OCC(=O)NNC(=S)Nc2ccc(Cl)cc2Cl)c1,3.7%
4,CC(=O)OC1CC(C)(C)N(OC(=O)c2ccccc2)C(C)(C)C1,-2.2%
5,COc1cccc(C2CC(c3ccc(C(C)C)cc3)n3nc(N)nc3N2)c1 (stereo not drawn),11.2%
6,CC(C)OC(=O)CSc1nnc2c(n1)[nH]c1ccc(F)cc12,-5.2%
7,CCN1/C(=C/c2ccc3cc(C)ccc3[n+]2CC)Sc2ccccc21,-14.4%
8,COc1cc(C(=O)O/N=C2/C=C(C)C(=O)C=C2C)cc(OC)c1OC,53.5% (active)
9,COc1cc(Cl)c(C)cc1NC(=O)CSc1nnc(CCC(=O)O)c(=O)[nH]1,6.6%
10,C=CCn1c(SCC(=O)NC(=O)NC)nnc1C1CCCCC1,-11.2%
11,CCOc1cc(/C=C2\C(=O)N(CCc3ccc(OC)c(OC)c3)C(C)=C2C(=O)OC)ccc1O,50.6% (active)
12,CC(=Nc1ccccc1C)C1=C(O)CSC1=O,-8.7%
13,CC(=O)N(C)C1=C(N2CCOCC2)C(=O)c2ccccc2C1=O,33.1%
14,Cc1ccc(S(=O)(=O)Cc2ccc(C(=O)N3CCc4ccccc4C3)o2)cc1,-0.7%
15,Nc1cc2c(cc1C(=O)c1ccccc1F)OCCO2,13.3%
16,Cc1cc(C)n(CCN(C)c2nc3nonc3nc2NC2CC2)n1,14.8%
17,CN1CCOCCOCCN(C)C(=O)N2CCOCCOCCN(CCOCC2)C1=O,3%
18,O=C(Nc1ccc2c(c1)OCCO2)Nc1ccc2c(c1)OCO2,13%
19,COc1ccc(-c2noc(-c3cccnc3)n2)cc1OC,-11.6%
20,Oc1ccc(/C=N\Nc2cc(N3CCOCC3)nc(N3CCOCC3)n2)c(O)c1,61.1% (active)
21,Cc1ccccc1NC(=O)c1oc(=O)c2ccccc2c1-c1ccccc1,-3.9%

row,SMILES,inhibition
1,O=C(/C=C/c1ccoc1)c1ccccc1O,17.9%
2,Cc1nn(C)c(C)c1CS(=O)(=O)c1ccccc1,2.6%
3,COc1ccc(-c2nc(NC(=O)Cn3c(=O)oc4ccccc43)sc2C)cc1,16.1%
4,COC(=O)C(CCSC)NC(=O)CNS(=O)(=O)c1ccc(Br)cc1 (stereo not drawn),-7.6%
5,CCN(CC)c1nc(N)c2c(N)nc3c(c2c1C#N)CC(c1ccccc1)O3 (stereo not drawn),31.2%
6,CC(C)(C)c1ccc(O)c(N=Cc2cc(Br)ccc2O)c1,39.3%
7,COc1ccc(C(=O)/C=C/c2cc(OC)c(O)c(OC)c2)c(F)c1,62.9% (active)
8,Cc1cccc(N=Cc2cc(Br)cc(Cl)c2O)c1,57.8% (active)
9,CCN(CC)c1ccc(/C=N/N2CCOCC2)c(O)c1,53.7% (active)
10,CCOC(=O)N1CCC(NS(=O)(=O)c2ccc3c(c2)oc(=O)n3C)CC1,12.9%
11,COc1cc(C(Nc2ccccn2)c2ccc3ccc(C)nc3c2O)cc(OC)c1O (stereo not drawn),62.2% (active)
12,CCOC(=O)c1ccc(NC(=S)NC2CCCC2)cc1,-1.3%
13,CCC1CCCCN1C(=S)Nc1cccc(S(=O)(=O)N(C)C)c1 (stereo not drawn),-6.4%
14,Cc1cc(NC(=O)c2ccc(Cl)cc2)n(CCOC(=O)c2ccc(Cl)cc2)n1,10.6%
15,O=C(COc1cccc2c1CCN(Cc1ccc(Cl)cc1)C2=O)N1CCOCC1,-2.4%
16,O=S(=O)(Cc1ccc(Cl)cc1)NCC1CCCO1 (stereo not drawn),14.9%
17,COc1ccc(OC)c(S(=O)(=O)Nc2ccccc2C)c1,10.8%
18,COc1ccc(OC)c(-n2c(N)c(C(=O)NCC3CCCO3)c3nc4ccccc4nc32)c1 (stereo not drawn),17.6%
19,CC1CCN(C(=O)CSc2nnc(CNc3ccc(F)cc3)n2Cc2ccco2)CC1,10.7%
20,Cc1ccc(-c2csc(NC(=O)CSc3ncn(-c4ccccc4)n3)n2)cc1,0%
21,CN1CCN(C(c2cccnc2)c2ccc3cccnc3c2O)CC1 (stereo not drawn),39.6%

row,SMILES,inhibition
1,N#C/C(=C1/CCCCCN1)c1nnc2n1CCCCC2,-3.4%
2,CCCCC/C=N\NC(=O)Cc1ccc([N+](=O)[O-])cc1,-6.9%
3,C[C@@H]1O[C@@H](OC[C@H]2O[C@@H](Oc3c(-c4ccc(O)c(O)c4)oc4cc(O)cc(O)c4c3=O)[C@H](O)[C@@H](O)[C@@H]2O)[C@H](O)[C@H](O)[C@H]1O,18.4%
4,O=C(O)CCCNc1cc(N2CCC3(CC2)OCCO3)c2noc3c2c1C(=O)c1ccccc1-3,54.1% (active)
5,CCCCn1c2nc3ccccc3nc2c2c(=O)n(C(C)CC)cnc21 (stereo not drawn),53.2% (active)
6,N#Cc1c(N2CCCCC2)nc(N)c2c(N)nc3c(c12)CC(c1ccccc1)O3 (stereo not drawn),56.5% (active)
7,Cc1cccc(C)c1N=Cc1c(C(F)(F)F)[nH][nH]c1=O,0.2%
8,O=C1c2ccccc2-c2onc3c(Oc4ccccc4)cc(O)c1c23,-4.7%
9,Cc1cc(O)ccc1Nc1nc(-c2sc(N)nc2C)cs1,2%
10,CC1(C)CC2CC(C)(CN2Cc2c(O)ccc3ccccc23)C1 (stereo not drawn),66.3% (active)
11,CN1CCN(CC(=O)Nc2cc(N3CCOCC3)ccc2[N+](=O)[O-])CC1,62.6% (active)
12,O=C1C(Cl)=C(NCC2CCCO2)C(=O)N1c1ccccc1 (stereo not drawn),2.7%
13,Cn1nnc2cc(C(=O)N3CCCCCC3)ccc21,0.1%
14,CC(=O)Nc1ccc(-c2nc(C)c(C(C)=O)n2O)cc1,22.6%
15,CCn1cnc2cc(NCc3nc4ccccc4n3Cc3ccccc3)ccc21,50.6% (active)
16,CCOC(=O)C1=C(CSc2nccn2C)NC(=O)NC1c1cc(C)ccc1C (stereo not drawn),-2%
17,O=C(O)Cc1c(O)ccc2ccccc12,9.9%
18,CN(C)c1ccc(C(CNS(=O)(=O)c2ccc3ccccc3c2)c2c[nH]c3ccccc23)cc1 (stereo not drawn),13.6%
19,Cc1ccc2c(c1)NC(C(C)(C)C)CO2 (stereo not drawn),-5.8%
20,CCN(CC)c1ccc(/C=N/NS(=O)(=O)c2cccc([N+](=O)[O-])c2)cc1,-83.2%
21,CCOC(=O)c1cc(CC)sc1NC(=O)CC1Sc2ccc(C(F)(F)F)cc2NC1=O (stereo not drawn),-5.2%

# From PubChem BioAssay AID1220 (Sanford-Burnham Center for Chemical Genomics, 2008)
